Records with an inconclusive call do not appear. Calls of active or inactive are those of the source. The call rests on the fitted dose curve; in most records, active means well fitted curve in the direction sought with a large enough effect; inconclusive means small, poorly fitted or top-dose-only effect, or another doubt; inactive means no such curve, though single readings can be large; an effect the other way counts as inactive or inconclusive.

These results are taken from PubChem BioAssay (NCATS).

A short description of assay [1]: Quantitative High-Throughput drug screen in 47 multiple myeloma cell lines against the NCATS MIPE library collection: Karpas620_DSMZ cell viability assay (AID 1918959). Further: nearly all actives have a fitted effect of over 30% in size. Further: potency means the concentration at half of the fitted maximal effect. The gist of the method:
(§1)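 qHTS of the MIPE 4.0 collection: 500 myeloma cells/well, 48 h drug exposure at 37C in 5% CO2, then CellTiter-Glo for 5 min at room temperature before luminescence reading.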

Assay [2] is described as follows: Quantitative High-Throughput drug screen in 47 multiple myeloma cell lines against the NCATS MIPE library collection: KMM1_JCRB cell viability assay (AID 1918960). Further: nearly all actives have a fitted effect of over 30% in size. Further: potency means the concentration at half of the fitted maximal effect. The gist of the method: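 Viability screen: myeloma cells (500/well) incubated 48 h at 37 °C, humidified 5% CO2, with pinned library compounds; CellTiter-Glo added, luminescence read; DMSO wells set 100%, medium-only wells 0%.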

A short description of assay [3]: Quantitative High-Throughput drug screen in 47 multiple myeloma cell lines against the NCATS MIPE library collection: Karpas417_ECACC cell viability assay (AID 1918961). Particulars: Karpas417 myeloma viability, CellTiter-Glo ATP luminescence, 48 h; viability (% of DMSO): at 45.8 µM (top of the series). The procedure, abridged:
(§2)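 Luminescent ATP measurement with CellTiter-Glo gives viability, scaled between DMSO-only wells (100%) and media-only wells (0%). Cells, 500 per well, faced library compounds for 48 hours at 37C.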
Background: In ATP-based viability assays light output follows the ATP content of the culture.

Assay [4] in a line: Quantitative High-Throughput drug screen in 47 multiple myeloma cell lines against the NCATS MIPE library collection: JIM3_ECACC cell viability assay (AID 1918963; further: nearly all actives have a fitted effect of over 35% in size; further: potency means the concentration at half of the fitted maximal effect). The procedure, abridged: as §1
Assay [5] is described as follows: Quantitative High-Throughput drug screen in 47 multiple myeloma cell lines against the NCATS MIPE library collection: JJN3_DSMZ cell viability assay (AID 1918966; further: nearly all actives have a fitted effect of over 50% in size; further: potency means the concentration at half of the fitted maximal effect). The procedure, abridged: (§3)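 Relative luminescence from CellTiter-Glo served as the viability signal, referenced to DMSO-treated (100%) and cell-free medium (0%) controls. Treatment lasted 48 hours at 37C with 500 cells per well.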

Assay [6] can be described thus: Quantitative High-Throughput drug screen in 47 multiple myeloma cell lines against the NCATS MIPE library collection: H1112_PLB cell viability assay (AID 1918967; further: nearly all actives have a fitted effect of over 30% in size; further: potency means the concentration at half of the fitted maximal effect). The gist of the method: as §3
Assay [7] in a line: Quantitative High-Throughput drug screen in 47 multiple myeloma cell lines against the NCATS MIPE library collection: Karpas25_ECACC cell viability assay (AID 1918968; further: nearly all actives have a fitted effect of over 35% in size; further: potency means the concentration at half of the fitted maximal effect). The procedure, abridged: as §3
Assay [8] is described as follows: Quantitative High-Throughput drug screen in 47 multiple myeloma cell lines against the NCATS MIPE library collection: KMS27_JCRB cell viability assay (AID 1918970). Further: nearly all actives have a fitted effect of over 30% in size. Further: potency means the concentration at half of the fitted maximal effect. Particulars: KMS27 myeloma cells, CellTiter-Glo ATP viability, 48 h; viability (% of DMSO): at 45.8 µM (top of the series). The gist of the method: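 Each line is seeded at 500 cells per well and treated with library compounds for 48 hours under 37 °C, 5% CO2. CellTiter-Glo is then added for 5 min at room temperature before median relative luminescence is recorded.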

The nature of assay [9]: Quantitative High-Throughput drug screen in 47 multiple myeloma cell lines against the NCATS MIPE library collection: KMS12PE_JCRB cell viability assay (AID 1918972). Further: nearly all actives have a fitted effect of over 30% in size. Further: potency means the concentration at half of the fitted maximal effect. The procedure, abridged: as §2
Assay [10] in a line: Quantitative High-Throughput drug screen in 47 multiple myeloma cell lines against the NCATS MIPE library collection: KMS20_JCRB cell viability assay (AID 1918973). Further: nearly all actives have a fitted effect of over 45% in size. Further: potency means the concentration at half of the fitted maximal effect. The gist of the method:
as §3

The nature of assay [11]: Quantitative High-Throughput drug screen in 47 multiple myeloma cell lines against the NCATS MIPE library collection: KMS26_JCRB cell viability assay (AID 1918975). Further: nearly all actives have a fitted effect of over 45% in size. Further: potency means the concentration at half of the fitted maximal effect. The procedure, abridged:
(§4)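 Steps: seed 500 cells per well; pin-transfer MIPE 4.0 library; incubate 48 h at 37C, 5% CO2, humidified; add CellTiter-Glo, 5 min room temperature; read luminescence.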

Assay [12] is described as follows: Quantitative High-Throughput drug screen in 47 multiple myeloma cell lines against the NCATS MIPE library collection: NCIH929_DSMZ cell viability assay (AID 1918978). Further: nearly all actives have a fitted effect of over 35% in size. Further: potency means the concentration at half of the fitted maximal effect. The gist of the method:
(§5)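 qHTS format: cells plated (500/well), pin-dosed with MIPE 4.0 compounds, kept 48 h at 37 °C. Readout was CellTiter-Glo luminescence, median RLU.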

Assay [13] can be described thus: Quantitative High-Throughput drug screen in 47 multiple myeloma cell lines against the NCATS MIPE library collection: OCIMY1_PLB cell viability assay (AID 1918979). Further: nearly all actives have a fitted effect of over 35% in size. Further: potency means the concentration at half of the fitted maximal effect. The procedure, abridged:
as §5

Assay [14] in a line: Quantitative High-Throughput drug screen in 47 multiple myeloma cell lines against the NCATS MIPE library collection: KHM11_PLB cell viability assay (AID 1918962). The procedure, abridged: as §1
A short description of assay [15]: Quantitative High-Throughput drug screen in 47 multiple myeloma cell lines against the NCATS MIPE library collection: JIM1_ECACC cell viability assay (AID 1918964; further: potency means the concentration at half of the fitted maximal effect). The gist of the method: as §3
The nature of assay [16]: Quantitative High-Throughput drug screen in 47 multiple myeloma cell lines against the NCATS MIPE library collection: INA6_PLB cell viability assay (AID 1918965; further: potency means the concentration at half of the fitted maximal effect; nearly all actives have a fitted effect of over 55% in size). The procedure, abridged:
as §2

Assay [17] can be described thus: Quantitative High-Throughput drug screen in 47 multiple myeloma cell lines against the NCATS MIPE library collection: KMS12BM_JCRB cell viability assay (AID 1918971). The procedure, abridged:
as §4

The nature of assay [18]: Quantitative High-Throughput drug screen in 47 multiple myeloma cell lines against the NCATS MIPE library collection: MMM1_PLB cell viability assay (AID 1918976). The gist of the method:
as §5

A short description of assay [19]: Quantitative High-Throughput drug screen in 47 multiple myeloma cell lines against the NCATS MIPE library collection: MOLP8_DSMZ cell viability assay (AID 1918977). Further: potency means the concentration at half of the fitted maximal effect; nearly all actives have a fitted effect of over 45% in size. The gist of the method:
as §5

Assay [20] in a line: Quantitative High-Throughput drug screen in 47 multiple myeloma cell lines against the NCATS MIPE library collection: KMS21BM_JCRB cell viability assay (AID 1918974). Further: potency means the concentration at half of the fitted maximal effect. Particulars: ATP luminescence, 48 h; viability: at 45.8 µM (top of the series). The procedure, abridged: as §3

`CCOC(=O)C=C[C@H](C[C@@H]1CCNC1=O)NC(=O)[C@@H](CC(=O)[C@@H](NC(=O)c1cc(C)on1)C(C)C)Cc1ccc(F)cc1`: the Potency entry in assay [1], in assay [2], in assay [3], in assay [4], in assay [5] and in assay [6] was “inactive” in each case. Further, the Potency entry in assay [7], in assay [8], in [9], in assay [10], in assay [11] and in [12] was “inactive” in each case. The Potency entry in assay [13] is “inactive”.
On to `CC(C)C[C@H](NC(=O)CNC(=O)c1cc(Cl)ccc1Cl)B1OC(=O)CC(CC(=O)O)(C(=O)O)O1` (some centres not stated), for which the Potency in assay [1] was 0.0526 µM (active); in assay [2], 0.0418 µM (active); in assay [14] it was 0.0372 µM (active); in assay [4], 0.0833 µM (active); in assay [15], 0.0372 µM (active); in assay [16] it was 0.0332 µM (active). Besides, the Potency in assay [5] is 0.0743 µM (active); in assay [6] it was 0.0662 µM (active); in assay [8], 0.0833 µM (active); in assay [17], 0.0833 µM (active); in [9] it was 0.0469 µM (active); in assay [10] it was 0.166 µM (active). Moreover, the Potency in assay [11] is 0.0935 µM (active); in [18], 6.62 µM (active); in assay [19], 0.0469 µM (active); in assay [12], 0.0332 µM (active); in [13] it was 0.059 µM (active).
Consider `COc1cc(O)c2c(c1)C1OC1C[C@H](O)[C@H](O)C(=O)C=CC[C@H](C)OC2=O` (some centres not stated), for which the Potency in assay [1] is 2.64 µM (active); in assay [2], 4.18 µM (active); in [14], 0.296 µM (active); in [4] it was 3.72 µM (active); in assay [15], 2.96 µM (active); in [16], 2.96 µM (active). Also, the Potency in assay [5] is 5.26 µM (active); in assay [6] it was 5.26 µM (active); in [7], 3.32 µM (active); in [8], 7.43 µM (active); in assay [17], 1.48 µM (active); in assay [9] it was 11.8 µM (active). Besides, the Potency in assay [10] was 1.18 µM (active); in [11], 1.87 µM (active); in assay [18], 18.7 µM (active); in assay [19] it was 0.418 µM (active); in assay [12], 1.48 µM (active).
On to `C=Cc1c(C)c2cc3nc(cc4[nH]c(cc5nc(cc1[nH]2)C(C)=C5CCC(=O)O)c(CCC(=O)OC)c4C)[C@@]1(C)C3=CC=C(C(=O)OC)[C@H]1C(=O)OC`, for which the Potency was 0.187 µM (active) in assay [1]; 0.187 µM (active) in [2]; 0.526 µM (active) in [14]; 0.418 µM (active) in assay [4]; 0.148 µM (active) in assay [15]; 0.209 µM (active) in assay [16]. Besides, the Potency in [5] was 0.0296 µM (active); in assay [6] it was 0.235 µM (active); in [7] it was 0.132 µM (active); in [8], 0.132 µM (active); in assay [17] it was 0.187 µM (active); in assay [9], 0.187 µM (active). For the same molecule, the Potency in assay [10] is 0.148 µM (active); in assay [11] it was 0.743 µM (active); in assay [18] it was 0.332 µM (active); in assay [19] it was 2.09 µM (active).
Take `Cn1cc(C2=C(c3c4n(c5ccccc35)CCC(CN)C4)C(=O)NC2=O)c2ccccc21` (configuration not stated): the Potency was 9.35 µM (active) in assay [1]; 13.2 µM (active) in assay [2]; 7.43 µM (active) in assay [14]; 10.5 µM (active) in assay [4]; 8.33 µM (active) in [15]; 3.72 µM (active) in [16]. The Potency was 9.35 µM (active) in assay [5]; 7.43 µM (active) in assay [6]; 7.43 µM (active) in [7]; 8.33 µM (active) in assay [8]; 14.8 µM (active) in [17]; 8.33 µM (active) in assay [9]. Further, the Potency is 6.62 µM (active) in [10]; 7.43 µM (active) in [20]; 18.7 µM (active) in [11]; 20.9 µM (active) in assay [18]; 13.2 µM (active) in [19]; 7.43 µM (active) in [12]. Further, in assay [13], the Potency was 20.9 µM (active).
